Test results taken from PubChem BioAssay AID1986 (Sanford-Burnham Center for Chemical Genomics, 2009).
The whole screen tested about 290,000 compounds, of which about 890 (0.31%) were called active. Rule as the data show it: active = inhibition mostly above about 52% (no sharp cut-off); inactive = mostly below about 76%. The sample as a whole holds a higher share of actives than the screen did.

Assay: cell-free HIV fusion peptide-binding blockers – biochemical, uHTS, fluorescence dequenching, primary screen (AID 1986)
Conditions: 30 min, stronger effect = higher value
[1] = measured here: repeat confirmation average inhibition, at 18.6 µM

Structure (SMILES): CCN(CC)c1ccc(/C=C2\C(=O)NC(=O)N(Cc3ccco3)C2=O)cc1
- inhibition (at 20 µM): 84.3% (active)

Structure (SMILES): Cc1ccc(/C=C2/Sc3ccc(C(=O)N4CCC5(CC4)OCCO5)cc3NC2=O)cc1
- inhibition (at 20 µM): 54.6% (inactive)
- inhibition [1]: 37.1%

Structure (SMILES): CC12CN3CCN(CC(C3)C1O)C2 (stereo not drawn)
- inhibition (at 20 µM): -2.7% (inactive)

Structure (SMILES): C=C1N2CCC(CC2)C1(O)c1ccccc1C (stereo not drawn)
- inhibition (at 20 µM): 1.2% (inactive)

Structure (SMILES): Cn1cc(C=C2C(=O)NC(=O)NC2=O)c2ccccc21
- inhibition (at 20 µM): 160% (inactive)

Structure (SMILES): COc1ccc(/C=C2/C(=O)NC(=O)N(Cc3ccco3)C2=O)cc1
- inhibition (at 20 µM): 50.2% (active)

Structure (SMILES): COc1cc(C)c(CN2CC=C(c3ccc(F)cc3)CC2)cc1C
- inhibition (at 20 µM): -1.1% (inactive)

Structure (SMILES): COc1ccc(CN2C(=O)NC(=O)/C(=C/c3ccoc3)C2=O)cc1
- inhibition (at 20 µM): 146% (inactive)

Structure (SMILES): C=CCn1c(O)c(C(C)=NCCCn2ccnc2)c(=O)[nH]c1=O
- inhibition (at 20 µM): 0.6% (inactive)

Structure (SMILES): Cc1ccc(N2C(=O)NC(=O)/C(=C\C=C\c3ccco3)C2=O)cc1
- inhibition (at 20 µM): 75.4% (inactive)
- inhibition [1]: 16.3%

Structure (SMILES): CCOC(=O)c1sc(/N=C/c2c(O)n(-c3ccccc3)c(=O)[nH]c2=O)c(C#N)c1C
- inhibition (at 20 µM): -1.7% (inactive)

Structure (SMILES): COc1ccc(N2C(=O)/C(=C/c3cccs3)C(=O)NC2=S)cc1
- inhibition (at 20 µM): 15.2% (inactive)

Structure (SMILES): O=C1NC(=O)N(Cc2ccco2)C(=O)/C1=C/C=C/c1ccco1
- inhibition (at 20 µM): 83.8% (active)

Structure (SMILES): O=c1cc(C(F)(F)F)c2cc3c4c(c2o1)CCCN4CCC3
- inhibition (at 20 µM): -0.6% (inactive)

Structure (SMILES): O=C1NC(=O)N(c2ccccc2)C(=O)/C1=C\c1ccc([N+](=O)[O-])s1
- inhibition (at 20 µM): 61.1% (inactive)
- inhibition [1]: 6.1%

Structure (SMILES): CCOC(=O)c1c(/N=C/C2C(=O)NC(=S)NC2=O)sc(C)c1C
- inhibition (at 20 µM): 30.3% (inactive)

Structure (SMILES): CN1C(=O)C(=Cc2sc(=O)n(-c3ccccc3)c2N(C)C)C(=O)N(C)C1=O
- inhibition (at 20 µM): 27.8% (inactive)

Structure (SMILES): CCCc1cc(=O)oc2cc(OCC(=O)N3C[C@H]4C[C@@H](C3)c3cccc(=O)n3C4)ccc12
- inhibition (at 20 µM): 3% (inactive)

Structure (SMILES): Cn1cc(C(=O)c2ccccc2)c2ccccc21
- inhibition (at 20 µM): -2% (inactive)

Structure (SMILES): CNCCc1ccc(OC)c(OC)c1
- inhibition (at 20 µM): -0.5% (inactive)

Structure (SMILES): O=C1NC(=O)N(Cc2ccc(F)cc2)C(=O)/C1=C/c1cccs1
- inhibition (at 20 µM): -3.9% (inactive)

Structure (SMILES): COc1cccc(C(=O)C2CCCN(C3CCOCC3)C2)c1 (stereo not drawn)
- inhibition (at 20 µM): 0.4% (inactive)

Structure (SMILES): O=C(C(Cc1ccccc1)NS(=O)(=O)c1cccc2nsnc12)N1CCC2(CC1)OCCO2 (stereo not drawn)
- inhibition (at 20 µM): 103% (active)

Structure (SMILES): COc1ccc(CN2CCN(c3ccccc3)CC2)c(C)c1C
- inhibition (at 20 µM): -1.3% (inactive)

Structure (SMILES): Fc1ccccc1N1CCN(Cc2c(F)cccc2F)CC1
- inhibition (at 20 µM): -0.2% (inactive)

Structure (SMILES): COc1ccc(CN2CCN(Cc3ccccc3)CC2)c(OC)c1
- inhibition (at 20 µM): -1.2% (inactive)

Structure (SMILES): CCOC(=O)c1c(/N=C/C2C(=O)NC(=S)NC2=O)sc2c1CCC2
- inhibition (at 20 µM): 81.3% (active)

Structure (SMILES): O=C(C1CCCN(S(=O)(=O)c2cccc3nsnc23)C1)N1CCC2(CC1)OCCO2 (stereo not drawn)
- inhibition (at 20 µM): -1.1% (inactive)

Structure (SMILES): CCOC(=O)c1c(/N=C/C2C(=O)NC(=O)NC2=O)sc2c1CCC2
- inhibition (at 20 µM): 6.8% (inactive)

Structure (SMILES): Cn1cc(C=C(C#N)C#N)c2ccccc21
- inhibition (at 20 µM): 72.4% (active)
- inhibition [1]: 90.2%

Structure (SMILES): CN1CCC(=O)N(CCN=[N+]=[N-])CC1
- inhibition (at 20 µM): 1.6% (inactive)

Structure (SMILES): Cc1cc2c(C(C)C)c(O)c(O)c(C=O)c2c(O)c1-c1c(C)cc2c(C(C)C)c(O)c(O)c(C=O)c2c1O
- inhibition (at 20 µM): 65.7% (active)

Structure (SMILES): COc1ccccc1/C=N/N=C(/N)N[N+](=O)[O-]
- inhibition (at 20 µM): 2.7% (inactive)

Structure (SMILES): O=C(C(Cc1ccccc1)NS(=O)(=O)c1ccc(F)cc1)N1CCC2(CC1)OCCO2 (stereo not drawn)
- inhibition (at 20 µM): 3.1% (inactive)

Structure (SMILES): Cc1cc(Cl)ccc1C(=O)C1CCCN(Cc2ccon2)C1 (stereo not drawn)
- inhibition (at 20 µM): -1.3% (inactive)

Structure (SMILES): O=C1NC(=O)N(Cc2ccccc2)C(=O)/C1=C\C=C\c1ccco1
- inhibition (at 20 µM): 84.6% (inactive)
- inhibition [1]: 15.8%

Structure (SMILES): COc1cccc(N2C(=O)NC(=O)/C(=C/c3ccc([N+](=O)[O-])s3)C2=O)c1
- inhibition (at 20 µM): 45.2% (inactive)

Structure (SMILES): CCN(CC)c1ccc(/C=C2\C(=O)NC(=O)N(CC3CCCO3)C2=O)cc1 (stereo not drawn)
- inhibition (at 20 µM): 48.8% (inactive)

Structure (SMILES): COc1ccc(CN2C(=O)NC(=O)/C(=C/c3ccc([N+](=O)[O-])o3)C2=O)cc1
- inhibition (at 20 µM): 85.6% (active)

Structure (SMILES): CCOc1ccc(N2C(=O)/C(=C/c3ccco3)C(=O)NC2=S)cc1
- inhibition (at 20 µM): 31.9% (inactive)

Structure (SMILES): COc1ccccc1N1C(=O)NC(=O)/C(=C/c2ccc([N+](=O)[O-])s2)C1=O
- inhibition (at 20 µM): 42.7% (inactive)

Structure (SMILES): CCC(C)n1c(O)c(C=NCC2CCCO2)c(=O)[nH]c1=S (stereo not drawn)
- inhibition (at 20 µM): -0.8% (inactive)

Structure (SMILES): CN1CCN(Cc2cn3cccnc3n2)CC1
- inhibition (at 20 µM): -0.4% (inactive)

Structure (SMILES): COCCOC(=O)C1=C(C)OC(N)=C(C(=O)OC)C12C(=O)Nc1ccccc12 (stereo not drawn)
- inhibition (at 20 µM): -2% (inactive)

Structure (SMILES): Cc1cc(/C=C2\C(=O)NC(=O)N(c3ccc(Cl)cc3)C2=O)c(C)n1-c1sc2c(c1C#N)CCCC2
- inhibition (at 20 µM): 64.4% (inactive)
- inhibition [1]: 9%

Structure (SMILES): c1cc(CCN2CCCC2)ccn1
- inhibition (at 20 µM): 1.8% (inactive)

Structure (SMILES): COc1ccc(NC(=O)CN2C3CCC2CC(O)(c2cccnc2)C3)cc1OC (stereo not drawn)
- inhibition (at 20 µM): -0.5% (inactive)

Structure (SMILES): CCN(CC)C(=O)c1ccc(NC(=O)CN2CCc3cc(OC)c(OC)cc3C2)cc1
- inhibition (at 20 µM): -1.3% (inactive)

Structure (SMILES): COc1ccc(N2C(=O)NC(=O)/C(=C/c3ccc([N+](=O)[O-])s3)C2=O)cc1
- inhibition (at 20 µM): 35.4% (inactive)

Structure (SMILES): CCN(CC)c1ccc(CN(C)CCc2ccc(OC)c(OC)c2)cc1
- inhibition (at 20 µM): 0.5% (inactive)

Structure (SMILES): O=[N+]([O-])c1ccc2c(c1)C(c1ccccc1)=NCCN2
- inhibition (at 20 µM): 0.2% (inactive)

Structure (SMILES): O/N=C1/C(=C\c2ccccc2)N2CCC1CC2
- inhibition (at 20 µM): 9.6% (inactive)

Structure (SMILES): O=C1NC(=O)N(c2ccc(F)cc2)C(=O)/C1=C/c1ccc2c(c1)CCCN2Cc1ccccc1
- inhibition (at 20 µM): 56.3% (active)

Structure (SMILES): CCN(CC)c1ccc(/C=C2/C(=O)NC(=O)N(CC3CCCO3)C2=O)cc1 (stereo not drawn)
- inhibition (at 20 µM): 22.9% (inactive)

Structure (SMILES): CNP(=O)(Oc1ccccc1)OC12CC3CC(CC(C3)C1)C2 (stereo not drawn)
- inhibition (at 20 µM): 1.8% (inactive)

Structure (SMILES): CC1=C2C3OC(=O)C(C)C3CC[C@@]2(C)C=CC1=O (stereo partly drawn)
- inhibition (at 20 µM): -0.7% (inactive)

Structure (SMILES): COc1cc(CC2(CCc3ccncc3)C(=O)N(C)C(=O)N(C)C2=O)cc(OC)c1OC
- inhibition (at 20 µM): 2.3% (inactive)

Structure (SMILES): Cc1cccc(N2C(=O)NC(=O)/C(=C\C=C\c3ccco3)C2=O)c1
- inhibition (at 20 µM): 98.4% (active)

Structure (SMILES): Cc1cc(/C=C2/C(=O)NC(=O)N(Cc3ccco3)C2=O)c(C)n1-c1ccccc1
- inhibition (at 20 µM): 92.7% (inactive)
- inhibition [1]: 2.6%

Structure (SMILES): CC(Cc1ccccc1)[n+]1cc(/N=C(\N)[O-])on1 (stereo not drawn)
- inhibition (at 20 µM): -2% (inactive)

Structure (SMILES): CN(C)c1ccc(/C=C2/C(=O)NC(=O)N(Cc3ccco3)C2=O)cc1
- inhibition (at 20 µM): 42.7% (inactive)

Structure (SMILES): C=CCc1cc(C=C2C(=O)N(C)C(=O)N(C)C2=O)cc(OCC)c1OCc1ccccc1
- inhibition (at 20 µM): 11.3% (inactive)

Structure (SMILES): C=CCN1C(=O)/C(=C/c2cccs2)C(=O)NC1=S
- inhibition (at 20 µM): 15.5% (inactive)

Structure (SMILES): COc1ccc(N2C(=O)NC(=O)/C(=C\c3ccc([N+](=O)[O-])s3)C2=O)cc1
- inhibition (at 20 µM): 56.4% (active)

Structure (SMILES): COc1ccc(OC(=O)N(C)C)c(CN(C)C)c1
- inhibition (at 20 µM): 0.5% (inactive)

Structure (SMILES): O=c1c2ccccc2nc(Cc2ccccc2)n1-c1cccc(O)c1
- inhibition (at 20 µM): -1% (inactive)

Structure (SMILES): Cn1cccc1/C=C1\C(=O)NC(=O)N(Cc2ccco2)C1=O
- inhibition (at 20 µM): 30.6% (inactive)

Structure (SMILES): O=C(c1ccc(Cl)cc1)C12CN3CN(CN(C3)C1)C2
- inhibition (at 20 µM): 0% (inactive)

Structure (SMILES): O=C1NC(=S)N(Cc2ccco2)C(=O)/C1=C\c1cccs1
- inhibition (at 20 µM): 67.5% (active)

Structure (SMILES): Cc1cc(C)cc(N2C(=O)NC(=O)/C(=C\C=C\c3ccco3)C2=O)c1
- inhibition (at 20 µM): 108% (inactive)
- inhibition [1]: 13.9%

Structure (SMILES): COc1ccc(/C=C2/C(=O)N(Cc3ccco3)C(=O)N(C(C)C)C2=O)cc1
- inhibition (at 20 µM): 9% (inactive)

Structure (SMILES): O=C1NC(=O)N(Cc2ccccc2)C(=O)/C1=C/C=C/c1ccco1
- inhibition (at 20 µM): 146% (inactive)

Structure (SMILES): Cc1cccc(N=Nc2ccc(N(C)C)cc2)c1
- inhibition (at 20 µM): -1.7% (inactive)

Structure (SMILES): Cc1cc2c(C(F)(F)F)cc(=O)oc2c2c1NCCC2
- inhibition (at 20 µM): 51.9% (active)
- inhibition [1]: 56.2%

Structure (SMILES): CN1C(=O)C(=Cc2ccc(N3CCCCCC3)cc2)C(=O)N(C)C1=O
- inhibition (at 20 µM): 16.5% (inactive)

Structure (SMILES): O=C1NC(=O)N(c2ccccc2)C(=O)/C1=C/c1ccc([N+](=O)[O-])s1
- inhibition (at 20 µM): 64.8% (active)

Structure (SMILES): CCOc1ccc(N2C(=O)/C(=C\c3cccs3)C(=O)NC2=S)cc1
- inhibition (at 20 µM): 55.7% (active)

Structure (SMILES): CCN1/C(=C\C=C\C2=[N+](CC)c3ccccc3C2(C)C)C(C)(C)c2ccccc21
- inhibition (at 20 µM): 0.5% (inactive)

Structure (SMILES): COP(=O)(OC)C(Nc1ccccn1)c1ccccc1 (stereo not drawn)
- inhibition (at 20 µM): -0.3% (inactive)
